About 7,900 targets were measured; listed, in parts, are those with a hit and a random draw of the rest. About 0.6% of all pairs of compound and target were hits.
Columns and labels:
Experiment in all cases: log2 fold change, soluble protein after heating vs DMSO (PISA); higher = thermal stabilisation; K562 cells, 10 uM, 30 min; active = over 0.2 and 3.5 SD of the protein, either way, in both replicates (recomputed)
[1] = compound: CS(=O)(=O)c1ccc(-c2cnc(N)c(C(=O)Nc3ccccc3)n2)cc1
How it was run: (§1)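 K562 cells at 2×10^6 cells/mL were exposed to 10 μM compound for 30 min, then aliquots were heated for 3 min across 48°C-58°C, pooled, and extracted in PBS containing 0.5% NP-40 at 4°C. The supernatant after 21,000xg for 90 min was taken as soluble protein and measured by TMTpro 16plex LC-MS/MS with channel sums equalised. Thermal stability is reported relative to control samples, with values from duplicates. Fold changes are given on a log2 scale.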

crizotinib = compound: C[C@@H](Oc1cc(-c2cnn(C3CCNCC3)c2)cnc1N)c1c(Cl)ccc(F)c1Cl [crizotinib]
How it was run: as §1

[2] = compound: C[C@@H]1COCCN1C2=NC(=NC(=C2)C3(CC3)S(=O)(=O)C)C4=C5C=CNC5=CC=C4
How it was run: as §1

[3] = compound: C[C@H](C1=CC=C(C=C1)C(=O)NC2=C3C=CNC3=NC=C2)N
How it was run: as §1

duvelisib = compound: C[C@H](Nc1ncnc2nc[nH]c12)c1cc2cccc(Cl)c2c(=O)n1-c1ccccc1 [duvelisib]
How it was run: as §1

gandotinib = compound: Cc1cc(Nc2cc(CN3CCOCC3)c3nc(C)c(Cc4ccc(Cl)cc4F)n3n2)n[nH]1 [gandotinib]
How it was run: as §1

tozasertib = compound: Cc1cc(Nc2cc(N3CCN(C)CC3)nc(Sc3ccc(NC(=O)C4CC4)cc3)n2)n[nH]1 [tozasertib]
How it was run: as §1

[4] = compound: Cc1cc(SCc2sc(-c3ccc(C(F)(F)F)cc3)nc2C)ccc1OCC(=O)O
How it was run: as §1

doramapimod = compound: Cc1ccc(-n2nc(C(C)(C)C)cc2NC(=O)Nc2ccc(OCCN3CCOCC3)c3ccccc23)cc1 [doramapimod]
How it was run: as §1

ispinesib = compound: Cc1ccc(C(=O)N(CCCN)[C@@H](c2nc3cc(Cl)ccc3c(=O)n2Cc2ccccc2)C(C)C)cc1 [ispinesib]
How it was run: as §1

bafetinib = compound: Cc1ccc(NC(=O)c2ccc(CN3CC[C@H](N(C)C)C3)c(C(F)(F)F)c2)cc1Nc1nccc(-c2cncnc2)n1 [bafetinib]
How it was run: as §1

[5] = compound: Cc1cccc(CC(=O)N2CCc3c2ccc(-c2cn(C)c4ncnc(N)c24)c3F)n1
How it was run: as §1

nilotinib = compound: Cc1cn(-c2cc(NC(=O)c3ccc(C)c(Nc4nccc(-c5cccnc5)n4)c3)cc(C(F)(F)F)c2)cn1 [nilotinib]
How it was run: as §1

[6] = compound: Cc1nc(Nc2n[nH]c3c2CN(C(=O)N[C@H](CN(C)C)c2ccccc2)C3(C)C)c2sccc2n1
How it was run: as §1

dasatinib = compound: Cc1nc(Nc2ncc(C(=O)Nc3c(C)cccc3Cl)s2)cc(N2CCN(CCO)CC2)n1 [dasatinib]
How it was run: as §1

[7] = compound: Cc1ncc(-c2ccnc(Nc3ccc(S(C)(=O)=O)cc3)n2)n1C(C)C
How it was run: as §1

[8] = compound: Cn1cc(-c2ccc3c(c2)CCN3C(=O)Cc2cccc(C(F)(F)F)c2)c2c(N)ncnc21
How it was run: as §1

[9] = compound: Cn1cc(-c2ccc3nnc(C(F)(F)c4ccc5ncccc5c4)n3n2)cn1
How it was run: as §1

tipifarnib = compound: Cn1cncc1[C@@](N)(c1ccc(Cl)cc1)c1ccc2c(c1)c(-c1cccc(Cl)c1)cc(=O)n2C [tipifarnib]
How it was run: as §1

mubritinib = compound: FC(F)(F)c1ccc(/C=C/c2nc(COc3ccc(CCCCn4ccnn4)cc3)co2)cc1 [mubritinib]
How it was run: as §1

Measured: log2 fold change

CERS2 (UniProt Q96G23)
inactive: [1] -0.027 | [2] -0.054 | [3] -0.034 | duvelisib 0.036 | gandotinib -0.203 | tozasertib -0.049 | [4] -0.032 | doramapimod -0.04 | bafetinib -0.177 | [5] 0.064 | nilotinib -0.128 | [6] -0.015 | dasatinib -0.113 | [7] 0.028 | [8] -0.034 | [9] 0.028 | tipifarnib -0.074 | mubritinib -0.03
active: crizotinib -0.294 | ispinesib -0.466

CLSPN (UniProt Q9HAW4)
UniProt Q9HAW4, sequence (Q9HAW4 whole entry, looked up): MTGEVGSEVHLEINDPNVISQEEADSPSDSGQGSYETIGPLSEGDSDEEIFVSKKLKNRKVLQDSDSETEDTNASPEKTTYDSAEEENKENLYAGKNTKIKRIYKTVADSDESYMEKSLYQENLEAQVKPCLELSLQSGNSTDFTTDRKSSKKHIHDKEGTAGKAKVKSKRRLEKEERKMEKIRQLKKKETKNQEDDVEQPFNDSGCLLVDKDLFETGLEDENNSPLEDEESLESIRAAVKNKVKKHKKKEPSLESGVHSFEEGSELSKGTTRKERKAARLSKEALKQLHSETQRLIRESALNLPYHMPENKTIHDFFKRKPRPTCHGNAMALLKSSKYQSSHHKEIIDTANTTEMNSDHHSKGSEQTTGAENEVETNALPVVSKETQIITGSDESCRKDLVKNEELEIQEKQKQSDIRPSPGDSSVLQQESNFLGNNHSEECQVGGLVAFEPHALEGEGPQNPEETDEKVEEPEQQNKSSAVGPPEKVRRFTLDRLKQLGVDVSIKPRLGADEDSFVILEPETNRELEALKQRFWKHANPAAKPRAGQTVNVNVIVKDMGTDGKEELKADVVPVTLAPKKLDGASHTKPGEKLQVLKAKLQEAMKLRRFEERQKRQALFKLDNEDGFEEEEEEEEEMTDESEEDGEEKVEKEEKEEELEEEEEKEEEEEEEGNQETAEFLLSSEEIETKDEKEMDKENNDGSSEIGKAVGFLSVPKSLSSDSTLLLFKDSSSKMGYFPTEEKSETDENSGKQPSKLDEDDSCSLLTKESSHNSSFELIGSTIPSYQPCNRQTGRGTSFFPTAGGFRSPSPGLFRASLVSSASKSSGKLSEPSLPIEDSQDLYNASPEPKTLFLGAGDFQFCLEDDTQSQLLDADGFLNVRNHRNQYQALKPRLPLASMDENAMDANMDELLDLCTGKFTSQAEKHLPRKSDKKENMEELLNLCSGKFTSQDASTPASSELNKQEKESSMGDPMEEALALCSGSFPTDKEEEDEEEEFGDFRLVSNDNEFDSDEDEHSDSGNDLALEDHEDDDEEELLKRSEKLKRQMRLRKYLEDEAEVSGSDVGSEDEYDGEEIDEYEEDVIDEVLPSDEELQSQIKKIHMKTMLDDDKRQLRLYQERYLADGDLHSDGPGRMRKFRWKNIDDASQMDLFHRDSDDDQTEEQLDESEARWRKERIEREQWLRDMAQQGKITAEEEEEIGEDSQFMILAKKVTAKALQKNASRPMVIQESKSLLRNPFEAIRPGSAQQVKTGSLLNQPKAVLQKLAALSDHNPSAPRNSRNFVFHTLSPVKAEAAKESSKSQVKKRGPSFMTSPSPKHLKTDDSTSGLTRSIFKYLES
inactive: [1] -0.028 | crizotinib 0.039 | [2] -0.04 | [3] -0.046 | duvelisib -0.045 | gandotinib 0.047 | tozasertib 0.049 | [4] -0.104 | doramapimod 0.001 | ispinesib 0.107 | bafetinib -0.071 | [5] -0.035 | nilotinib 0.018 | [6] -0.011 | dasatinib 0.094 | [7] -0.123 | [8] -0.021 | [9] -0.03 | tipifarnib 0.045 | mubritinib 0.053

CSNK2B (UniProt P67870)
UniProt P67870, sequence (P67870 whole entry, looked up): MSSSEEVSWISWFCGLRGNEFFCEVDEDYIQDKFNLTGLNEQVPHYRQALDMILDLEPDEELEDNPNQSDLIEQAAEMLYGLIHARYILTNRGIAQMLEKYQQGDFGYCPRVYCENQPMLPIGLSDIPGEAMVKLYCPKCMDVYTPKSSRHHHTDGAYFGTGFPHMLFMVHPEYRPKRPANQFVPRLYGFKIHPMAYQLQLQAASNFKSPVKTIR
inactive: [1] 0.05 | crizotinib -0.037 | [2] 0.049 | [3] -0.128 | duvelisib 0.075 | gandotinib -0.027 | tozasertib 0.006 | [4] -0.005 | doramapimod -0.002 | ispinesib 0.016 | bafetinib 0.036 | [5] 0.014 | nilotinib 0.052 | [6] 0.018 | dasatinib 0.015 | [7] -0.05 | [8] 0.038 | [9] -0.01 | tipifarnib -0.042 | mubritinib -0.017

CCNB1 (UniProt P14635)
inactive: [1] -0.002 | crizotinib -0.021 | [2] -0.044 | [3] -0.024 | duvelisib 0.06 | gandotinib -0.004 | tozasertib -0.042 | [4] -0.025 | doramapimod -0.011 | ispinesib 0.043 | bafetinib -0.018 | [5] 0.009 | nilotinib 0.04 | [6] -0.156 | dasatinib 0.02 | [7] -0.025 | [8] 0.006 | [9] 0.003 | tipifarnib 0.02 | mubritinib 0.08

C9orf72 (UniProt Q96LT7)
UniProt Q96LT7, sequence (Q96LT7 whole entry, looked up): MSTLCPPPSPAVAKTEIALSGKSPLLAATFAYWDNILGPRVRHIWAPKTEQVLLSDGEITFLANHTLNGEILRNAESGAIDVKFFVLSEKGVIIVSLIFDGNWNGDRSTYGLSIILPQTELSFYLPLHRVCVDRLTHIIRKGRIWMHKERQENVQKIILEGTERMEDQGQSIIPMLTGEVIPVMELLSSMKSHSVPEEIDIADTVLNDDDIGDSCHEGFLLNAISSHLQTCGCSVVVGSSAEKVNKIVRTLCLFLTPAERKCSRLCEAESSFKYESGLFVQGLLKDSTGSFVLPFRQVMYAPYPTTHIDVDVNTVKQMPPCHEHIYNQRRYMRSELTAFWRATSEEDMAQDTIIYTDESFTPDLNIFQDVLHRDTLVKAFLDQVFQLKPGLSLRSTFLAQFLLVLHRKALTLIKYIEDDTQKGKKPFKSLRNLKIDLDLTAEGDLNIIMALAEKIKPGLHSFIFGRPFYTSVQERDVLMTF
inactive: [1] 0.058 | crizotinib -0.134 | [2] -0.024 | [3] -0.048 | duvelisib 0.008 | tozasertib -0.019 | [4] 0.057 | doramapimod 0.01 | ispinesib 0.04 | bafetinib 0.029 | [5] -0.018 | nilotinib 0.031 | [6] 0.073 | dasatinib -0.004 | [7] 0.006 | [8] 0.085 | [9] -0.05 | tipifarnib 0.033 | mubritinib 0.021
active: gandotinib -0.313

CBS (UniProt P35520)
UniProt P35520, sequence (P35520 whole entry, looked up): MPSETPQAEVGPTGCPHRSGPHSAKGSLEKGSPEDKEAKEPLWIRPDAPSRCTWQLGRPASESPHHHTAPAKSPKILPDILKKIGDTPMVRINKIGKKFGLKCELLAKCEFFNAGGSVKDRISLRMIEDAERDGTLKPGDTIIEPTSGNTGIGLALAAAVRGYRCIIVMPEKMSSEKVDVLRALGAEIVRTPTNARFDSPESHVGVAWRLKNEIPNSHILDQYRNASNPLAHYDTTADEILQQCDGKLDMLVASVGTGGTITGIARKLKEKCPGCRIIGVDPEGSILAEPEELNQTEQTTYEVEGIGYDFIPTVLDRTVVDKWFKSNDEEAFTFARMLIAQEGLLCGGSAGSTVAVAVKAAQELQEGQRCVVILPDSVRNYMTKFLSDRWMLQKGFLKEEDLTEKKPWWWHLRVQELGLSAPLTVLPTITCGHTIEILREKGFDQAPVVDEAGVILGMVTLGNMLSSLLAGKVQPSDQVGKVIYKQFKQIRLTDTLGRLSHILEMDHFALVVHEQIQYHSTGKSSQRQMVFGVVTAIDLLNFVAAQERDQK
inactive: [1] -0.024 | crizotinib 0.044 | [2] 0.023 | [3] -0.054 | duvelisib 0.027 | gandotinib -0.033 | tozasertib -0.032 | [4] -0.031 | doramapimod -0.076 | ispinesib -0.019 | bafetinib -0.031 | [5] -0.029 | nilotinib 0.025 | [6] -0.012 | dasatinib 0.018 | [7] -0.003 | [8] 0.079 | [9] 0.035 | tipifarnib -0.023 | mubritinib 0.056

CD151 (UniProt P48509)
UniProt P48509, sequence (P48509 whole entry, looked up): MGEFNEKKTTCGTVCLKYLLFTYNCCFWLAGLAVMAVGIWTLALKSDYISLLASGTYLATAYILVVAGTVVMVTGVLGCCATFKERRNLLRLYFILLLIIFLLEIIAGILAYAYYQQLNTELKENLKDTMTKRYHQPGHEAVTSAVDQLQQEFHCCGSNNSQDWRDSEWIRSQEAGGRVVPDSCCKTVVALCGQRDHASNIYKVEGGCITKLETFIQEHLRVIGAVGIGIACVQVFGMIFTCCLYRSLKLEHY
inactive: [1] -0.151 | crizotinib 0.208 | [2] 0.07 | [3] -0.089 | duvelisib 0.138 | gandotinib -0.19 | tozasertib -0.04 | [4] -0.043 | doramapimod -0.056 | ispinesib 0.068 | bafetinib 0.135 | [5] 0.015 | nilotinib -0.072 | [6] 0.157 | dasatinib 0.063 | [7] 0.019 | [8] 0.025 | [9] -0.002 | tipifarnib -0.076 | mubritinib -0.092

CALCOCO2 isoform 4 (UniProt Q13137)
UniProt Q13137, sequence (Q13137 whole entry, looked up): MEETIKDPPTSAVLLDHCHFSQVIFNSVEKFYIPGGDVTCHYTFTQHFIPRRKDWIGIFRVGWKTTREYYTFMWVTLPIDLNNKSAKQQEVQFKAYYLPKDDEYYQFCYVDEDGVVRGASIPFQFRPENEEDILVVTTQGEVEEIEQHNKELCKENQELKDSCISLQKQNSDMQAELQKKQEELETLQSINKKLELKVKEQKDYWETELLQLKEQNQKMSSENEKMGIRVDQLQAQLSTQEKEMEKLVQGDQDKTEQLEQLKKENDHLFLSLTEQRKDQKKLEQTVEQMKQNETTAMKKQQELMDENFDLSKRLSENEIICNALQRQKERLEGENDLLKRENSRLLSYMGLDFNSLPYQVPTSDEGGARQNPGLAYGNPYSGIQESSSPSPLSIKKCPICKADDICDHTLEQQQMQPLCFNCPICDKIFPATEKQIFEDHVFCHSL
active: crizotinib -0.355 | bafetinib -0.647
inactive: [1] 0.026 | [2] -0.106 | [3] 0.024 | duvelisib 0.042 | gandotinib 0.071 | tozasertib 0.115 | [4] -0.037 | doramapimod -0.002 | ispinesib -0.262 | [5] -0.061 | nilotinib -0.039 | [6] 0.038 | dasatinib 0.01 | [7] 0.1 | [8] -0.013 | [9] -0.035 | tipifarnib -0.015 | mubritinib -0.025

CNDP2 (UniProt Q96KP4)
inactive: [1] 0.03 | crizotinib -0.061 | [2] 0.102 | [3] -0.067 | duvelisib 0.02 | gandotinib 0.072 | tozasertib -0.02 | [4] 0.015 | doramapimod 0.018 | ispinesib -0.099 | bafetinib -0.03 | [5] 0.006 | nilotinib 0.045 | [6] -0.015 | dasatinib -0.031 | [7] -0.041 | [8] 0.066 | [9] 0.032 | tipifarnib -0.067 | mubritinib 0.101

C16orf58 (UniProt Q96GQ5)
UniProt Q96GQ5, sequence (Q96GQ5 whole entry, looked up): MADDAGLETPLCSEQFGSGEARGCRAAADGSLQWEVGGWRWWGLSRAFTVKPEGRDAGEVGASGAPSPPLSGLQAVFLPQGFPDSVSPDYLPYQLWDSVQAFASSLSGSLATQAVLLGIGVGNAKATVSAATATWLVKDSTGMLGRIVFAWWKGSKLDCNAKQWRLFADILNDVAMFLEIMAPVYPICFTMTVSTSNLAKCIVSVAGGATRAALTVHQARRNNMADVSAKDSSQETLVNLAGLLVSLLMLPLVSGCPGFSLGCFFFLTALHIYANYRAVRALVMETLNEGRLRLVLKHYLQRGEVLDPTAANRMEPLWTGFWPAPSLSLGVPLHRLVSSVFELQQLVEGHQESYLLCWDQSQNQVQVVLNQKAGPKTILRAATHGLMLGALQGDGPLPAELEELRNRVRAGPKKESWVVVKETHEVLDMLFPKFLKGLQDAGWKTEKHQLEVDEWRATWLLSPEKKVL
active: ispinesib -0.309
inactive: [1] 0.011 | crizotinib -0.057 | [2] 0.126 | [3] 0 | duvelisib 0.044 | gandotinib -0.08 | tozasertib -0.028 | [4] -0.035 | doramapimod 0.006 | bafetinib -0.112 | [5] 0.052 | nilotinib -0.036 | [6] 0.029 | dasatinib -0.046 | [7] -0.01 | [8] 0.084 | [9] 0.012 | tipifarnib 0.003 | mubritinib 0.021

CMTR1 (UniProt Q8N1G2)
UniProt Q8N1G2, sequence (Q8N1G2 whole entry, looked up): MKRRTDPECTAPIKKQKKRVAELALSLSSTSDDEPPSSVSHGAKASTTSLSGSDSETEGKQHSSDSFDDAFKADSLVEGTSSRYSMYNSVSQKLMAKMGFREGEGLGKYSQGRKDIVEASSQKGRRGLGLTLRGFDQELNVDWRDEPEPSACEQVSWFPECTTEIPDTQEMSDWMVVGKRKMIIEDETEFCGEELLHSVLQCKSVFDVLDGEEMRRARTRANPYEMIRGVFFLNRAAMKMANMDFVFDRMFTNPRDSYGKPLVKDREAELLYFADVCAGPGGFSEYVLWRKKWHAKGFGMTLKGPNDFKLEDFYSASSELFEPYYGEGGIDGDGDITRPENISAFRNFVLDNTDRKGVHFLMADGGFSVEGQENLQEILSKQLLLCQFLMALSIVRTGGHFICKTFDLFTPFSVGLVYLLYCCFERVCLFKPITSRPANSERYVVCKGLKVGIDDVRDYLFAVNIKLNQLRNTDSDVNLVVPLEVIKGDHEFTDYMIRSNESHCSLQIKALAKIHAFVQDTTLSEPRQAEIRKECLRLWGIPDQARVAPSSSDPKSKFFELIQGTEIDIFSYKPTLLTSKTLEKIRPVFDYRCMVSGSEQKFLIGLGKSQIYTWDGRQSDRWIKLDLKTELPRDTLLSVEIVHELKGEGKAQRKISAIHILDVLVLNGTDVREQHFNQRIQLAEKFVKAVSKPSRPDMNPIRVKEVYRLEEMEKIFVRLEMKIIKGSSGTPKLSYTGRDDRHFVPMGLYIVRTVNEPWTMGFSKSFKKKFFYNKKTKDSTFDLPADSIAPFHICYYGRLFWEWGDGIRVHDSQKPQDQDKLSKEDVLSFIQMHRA
inactive: [1] 0.02 | crizotinib 0.014 | [2] 0.011 | [3] 0.059 | duvelisib 0.05 | gandotinib 0.025 | tozasertib 0.002 | [4] 0.029 | doramapimod -0.036 | ispinesib -0.002 | bafetinib -0.054 | [5] 0 | nilotinib -0.059 | [6] -0.01 | dasatinib -0.059 | [7] 0.035 | [8] -0.033 | [9] 0.044 | tipifarnib -0.03 | mubritinib 0.029

CLUH (UniProt O75153)
inactive: [1] -0.001 | crizotinib -0.094 | [3] 0.094 | gandotinib -0.037 | tozasertib -0.024 | [4] 0.01 | doramapimod 0.02 | ispinesib 0.043 | bafetinib 0.007 | [5] 0.045 | nilotinib 0.191 | [6] 0.108 | dasatinib -0.093 | [7] -0.068 | [8] 0.067 | tipifarnib -0.022 | mubritinib -0.018
active: [2] 0.348 | duvelisib 0.698 | [9] 0.478

CASTOR2 (UniProt A6NHX0)
UniProt A6NHX0, sequence (A6NHX0 whole entry, looked up): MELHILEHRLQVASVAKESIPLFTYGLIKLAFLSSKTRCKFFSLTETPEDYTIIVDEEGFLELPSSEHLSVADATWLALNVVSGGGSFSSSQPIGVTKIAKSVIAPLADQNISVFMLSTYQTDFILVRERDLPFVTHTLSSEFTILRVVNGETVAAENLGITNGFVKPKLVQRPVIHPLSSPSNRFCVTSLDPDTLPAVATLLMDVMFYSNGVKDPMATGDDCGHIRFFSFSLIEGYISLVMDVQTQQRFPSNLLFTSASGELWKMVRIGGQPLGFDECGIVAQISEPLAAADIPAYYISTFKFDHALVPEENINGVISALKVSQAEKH
inactive: [1] -0.053 | crizotinib 0.045 | [2] 0.088 | [3] -0.022 | duvelisib 0.075 | gandotinib -0.018 | tozasertib -0.113 | [4] 0.008 | doramapimod 0.037 | ispinesib 0.018 | bafetinib -0.063 | [5] 0.019 | nilotinib 0.011 | [6] 0.02 | dasatinib -0.024 | [7] -0.039 | [8] -0.019 | [9] -0.032 | tipifarnib -0.311 | mubritinib -0.032

CPSF1 (UniProt Q10570)
inactive: [1] -0.015 | crizotinib -0.021 | [2] -0.185 | [3] 0.048 | duvelisib 0.064 | gandotinib -0.068 | tozasertib -0.032 | [4] 0.161 | doramapimod 0.09 | ispinesib 0.036 | bafetinib 0.026 | [5] -0.007 | nilotinib 0.065 | [6] -0.002 | dasatinib -0.037 | [7] -0.014 | [8] -0.077 | [9] -0.14 | tipifarnib 0.026 | mubritinib -0.007

CDC26 (UniProt Q8NHZ8)
inactive: [1] 0.036 | crizotinib 0.153 | [2] 0.016 | [3] 0.212 | duvelisib -0.097 | gandotinib -0.033 | tozasertib 0.096 | [4] -0.021 | doramapimod -0.017 | ispinesib 0.406 | bafetinib -0.034 | [5] 0.162 | nilotinib -0.011 | [6] -0.059 | dasatinib 0.143 | [7] 0.029 | [8] 0.179 | [9] -0.027 | tipifarnib 0.131 | mubritinib -0.028

Reference: the supplement of paper PMC10849652
